Assay results as given in PubChem BioAssay (NCI).
The panel holds about 83,000 compounds, 20% with a hit somewhere; the sample as a whole holds those more often.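 Single-concentration screen, 48 h exposure, 96-well plates. Endpoint: percent growth. Below 10 = active.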 Active and inactive are the calls of the source.

Columns and labels:
Test in all cases: NCI-60 one-dose screen, 48 h (100 = growth as untreated, 0 = no growth, -100 = all killed)
Details in all cases: 10 µM unless noted
[1] = test system: T-47D breast
[2] = test system: MDA-MB-435 melanoma
[3] = test system: SW-620 colon
[4] = test system: MCF7 breast
[5] = test system: HCT-116 colon
[6] = test system: HCC-2998 colon
[7] = test system: KM12 colon

Measured: growth

O=S(=O)(Nc1ccccc1)c1ccc(C2CC3(Cl)C(Cl)=C(Cl)C2(Cl)C3(Cl)Cl)cc1 (stereo not given)
inactive: [1] 29.4% | [2] 23.6% | [3] 30.7% | [4] 23.2% | [5] 17.6% | [6] 53.5% | [7] 22.7%

O=C1/C(=C/c2ccc(Cl)c(Cl)c2)CN(C(=O)C(Cl)Cl)C/C1=C\c1ccc(Cl)c(Cl)c1
active: [1] -36.7% | [2] -68.7% | [3] -71.5% | [4] -57.7% | [5] -92.5% | [6] -88.8% | [7] -71.2%

CC(C)NC1CCC(Nc2ccnc3cc(Cl)ccc23)CC1 (stereo not given)
inactive: [1] 80.3% | [2] 96% | [3] 91.7% | [4] 93.3% | [5] 76.6% | [6] 101% | [7] 110%

N#Cc1cnc(NCCc2ccncc2)nc1-n1cnc2ccccc21
inactive: [1] 54.5% | [2] 69% | [3] 58.8% | [4] 64.4% | [5] 24.8% | [6] 58.5% | [7] 25.9%

O=C(Nn1c2c(sc1=Nc1ccccc1)C(=O)c1ccccc1C2=O)c1cc2ccc1CCc1ccc(cc1)CC2
active: [2] -72.5%
inactive: [1] 71.1% | [3] 75.9% | [4] 45.6% | [5] 60.9% | [6] 86.8% | [7] 78.8%

Clc1ccc(Sc2cnc(-c3ccccc3)o2)cc1
inactive: [1] 84.6% | [2] 101% | [3] 105% | [4] 96.1% | [5] 104% | [6] 99.2% | [7] 102%

CC(C)CCC[C@@H](C)[C@H]1CC[C@H]2[C@@H]3CC=C4C[C@@H](C(C(=O)O)C(=O)O)CC[C@]4(C)[C@H]3CC[C@]12C
active: [1] -13.8% | [2] -55.6% | [3] -39.7% | [4] 1.84% | [5] -61.3% | [6] -47.5% | [7] -74.4%

COc1ccc2cc(C(=O)c3coc4ccc(O)cc34)ccc2c1
inactive: [1] 84.2% | [2] 104% | [3] 116% | [4] 37.5% | [5] 94% | [6] 103% | [7] 90.3%

CN(C)CCCn1c2c(c3ncccc3c1=O)C(=O)c1ccccc1-2
inactive: [1] 47.8% | [2] 64% | [3] 24% | [4] 11.8% | [5] 11.2% | [6] 63.9% | [7] 40.9%

O=C1c2cccc3cccc(c23)C(=O)N1N1C(=O)c2cccc3c(N4CCOCC4)ccc(c23)C1=O
inactive: [1] 91.7% | [2] 102% | [3] 100% | [4] 94.9% | [5] 91.3% | [7] 100%

COC(C(=O)[C@@H](O)[C@@H](C)O)[C@@H]1Cc2cc3cc(O[C@H]4C[C@@H](O[C@H]5C[C@@H](O)[C@H](O)C(C)O5)[C@H](O)C(C)O4)cc(O)c3c(O)c2C(=O)[C@H]1O[C@H]1C[C@@H](O[C@H]2C[C@@H](O[C@H]3C[C@@H](OC)[C@H](O)C(C)O3)[C@@H](O)C(C)O2)[C@H](O)C(C)O1 (stereo not given in full)
inactive: [1] 35.2% | [2] 44.8% | [3] 39.7% | [4] 11.5% | [5] 11.2% | [6] 63.7% | [7] 40%

Fc1cc(F)cc(C(c2c[nH]c3ccccc23)c2c[nH]c3ccccc23)c1
inactive: [1] 97% | [2] 103% | [3] 93% | [4] 110% | [5] 89.8% | [7] 97.5%

Nc1c(C(=O)Nc2ccncc2)sc2nc3c(cc12)CCCCCC3
inactive: [1] 49.9% | [2] 96% | [3] 103% | [4] 78.5% | [5] 65.5% | [6] 94.1% | [7] 80.7%

COc1ccc(-c2nnc(-c3ccc4c(c3)nc(-c3ccncc3)n4C3CCCCC3)o2)cc1
inactive: [1] 30.8% | [2] 75.9% | [3] 95.9% | [4] 65.6% | [5] 62.3% | [6] 88.8% | [7] 71.9%

O=C(CCc1nnc(Cn2cnc3nc[nH]c3c2=O)o1)c1nc2ncccc2[nH]1
inactive: [1] 94.5% | [2] 99.5% | [3] 96% | [4] 97.2% | [5] 97.3% | [6] 105% | [7] 105%

COCCn1cc(-c2nc(-c3cc4cccnc4n3CCOC)cs2)c2cc(OC)ccc21
active: [1] -10.5% | [4] 5.4%
inactive: [2] 91.4% | [3] 49% | [5] 43% | [6] 28% | [7] 11.8%

CCOC(=O)/C=C1\S/C(=N\Nc2cc(=O)[nH]c3ccc(Cl)cc23)N(c2ccccc2)C1=O
inactive: [1] 66.8% | [2] 96.3% | [3] 77.3% | [4] 34.3% | [5] 38.9% | [6] 105% | [7] 98.5%

COC(=O)c1ccc2c(c1)C(=O)c1c-2n(CCCN)c(=O)c2cc([N+](=O)[O-])ccc12
active: [1] -80.3% | [2] -90.9% | [3] -100% | [4] -87.8% | [5] -100% | [6] -94.9% | [7] -97.2%

C1=C(N2CCCC2)CCC1
inactive: [1] 104% | [2] 95.1% | [3] 101% | [4] 91% | [5] 102% | [6] 110% | [7] 109%

CC(C)(C)n1cc(-c2ccnc(NCCCNS(=O)(=O)c3ccc(F)cc3)c2)c(-c2cccc(F)c2)n1
inactive: [1] 24.6% | [2] 73.8% | [3] 22.4% | [4] 41.2% | [5] 37% | [6] 54.7% | [7] 40.9%

CCn1c(=S)[nH]c2c(=O)n(C)c(=O)n(C)c21
inactive: [1] 104% | [2] 103% | [3] 112% | [4] 102% | [5] 93.1% | [7] 111%

O=C(c1cc2ccccc2o1)c1nn(-c2ccccc2)/c(=N/N=Cc2cn(-c3ccccc3)nc2-c2cc3ccccc3oc2=O)s1
inactive: [1] 92.9% | [2] 81.1% | [3] 97.1% | [4] 83.1% | [5] 89.8% | [6] 104% | [7] 96.5%

O=C1Nc2ccc(I)cc2C1=O
inactive: [1] 106% | [2] 103% | [3] 65.2% | [4] 71.5% | [5] 71.8% | [6] 62.9% | [7] 82.8%

Cn1cc(-c2csc(-c3c[nH]c4ccc(Br)cc34)n2)c2cnccc21
active: [1] -51.5% | [2] -92% | [3] -82.6% | [4] -68.6% | [5] -90.9% | [6] -76.5% | [7] -79.9%
